The target in one assay is CD86. Briefly: pooled miR-30 sensor sort-seq; sequence = guide strand. The following applies: shRNA.
For TATTGCTCGTAACATCAGGGAA, the sensor-assay potency score (higher = more potent) was -0.935.

AACACTGTCAAATTTCTCTTTG gave a sensor-assay potency score (higher = more potent) of -0.375.

TTCTGTGACATTATCTTGAGAT gave a sensor-assay potency score (higher = more potent) of 0.246.

TAGAATTAGACAGAAAACCATC returned a sensor-assay potency score (higher = more potent) of -0.951.

In the case of AAGATGGTCATATTGCTCGTAA, the sensor-assay potency score (higher = more potent) was -0.638.

TTTATGTACACATTTTCTGTTA yielded a sensor-assay potency score (higher = more potent) of -0.664.

For the sequence TAACCGTGTATAGATGAGCAGG, the sensor-assay potency score (higher = more potent) is -0.921.

In turn, ATTGAAATAAGCTTGAATCTTC came in with a sensor-assay potency score (higher = more potent) of 0.247.

TCATATTGCTCGTAACATCAGG yielded a sensor-assay potency score (higher = more potent) of -0.912.

TAACTGTTGGAAGTACAGCTGT came in with a sensor-assay potency score (higher = more potent) of -0.0777.

For TAAGCTTGAATCTTCAGAGGAG, the sensor-assay potency score (higher = more potent) turned out to be 0.681.

TACTATTTCAGGTTGACTGAAG: the sensor-assay potency score (higher = more potent) is -0.445.

The next assay concerns the target CD8B. The assay is described as above. The following applies: shRNA.
As for TATTGCTGTAGTATCCATGCAG, the sensor-assay potency score (higher = more potent) came to 0.681.

For the sequence TTATTTGTACAACTAAGACATT, the sensor-assay potency score (higher = more potent) was -1.21.

With AACACAGCTATCTTCTCCTGTT, the sensor-assay potency score (higher = more potent) was -0.341.

TGTACAACTAAGACATTTGTAT returned a sensor-assay potency score (higher = more potent) of 0.113.

In turn, TATTTGTACAACTAAGACATTT gave a sensor-assay potency score (higher = more potent) of -1.4.

For the sequence TAACCGGCACACTCTCTTCTTG, the sensor-assay potency score (higher = more potent) is -0.762.

As to TTGAGGGTGGACTTCTTGGTGG, the sensor-assay potency score (higher = more potent) is -0.918.

In turn, TTCTCCAGTGGATGTAATCTTA returned a sensor-assay potency score (higher = more potent) of -0.513.

TTGCATCCCGAAACACAGCTAT registered a sensor-assay potency score (higher = more potent) of -0.634.

Consider TATGTATGCAGGGGTCTGCTGG, for which the sensor-assay potency score (higher = more potent) was -1.19.

As to TTTTTCCACATCGTGCTCGTTA, the sensor-assay potency score (higher = more potent) is -0.473.

As for TTGGTTTGCACCTTTATGTATG, the sensor-assay potency score (higher = more potent) was -1.15.

In turn, TACATTTGGTTCCACAAGGGGG displayed a sensor-assay potency score (higher = more potent) of -0.791.

Sequence TTTAGCCTCGCAGGACAGCATC yielded a sensor-assay potency score (higher = more potent) of -1.65.

On to TATCTTCTCCTGTTCCACCTCT, for which the sensor-assay potency score (higher = more potent) came to 0.0744.

The sequence AAGGAAATCAACCACACTCAGC came in with a sensor-assay potency score (higher = more potent) of -1.28.

Sequence TAATCTTAGTTGTTTCATGAAA yielded a sensor-assay potency score (higher = more potent) of -1.22.

With AAACACAGCTATCTTCTCCTGT, the sensor-assay potency score (higher = more potent) is 0.733.

Sequence TACTGAGGGAGATTTTAGCCTC returned a sensor-assay potency score (higher = more potent) of -0.613.

For the origin of these results see the OligoGym collection.
Note: reference of the scale not given here.
